From PubChem BioAssay
SUMO Mot1 rescue: blocks SUMOylation pathway, rescuing yeast Mot1-301 growth. growth rescue, % at 18.8 µM. AID 2716. S. cerevisiae Mot1-301 growth rescue, ATP luminescence, 38.5C; percent above DMSO median, 100 means doubled. 320,000 compounds, 1% hits;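 active means every valid replicate shows activation above 250% relative to neutral control wells; inactive means the rest, any valid replicate at or below 250%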;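 further: OY570 slx delta 5 strain wells were the positive control but not used for scaling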
tim23-1 inh: tim23-1 yeast growth inhibition. S. cerevisiae tim23-1 growth, BacTiter-Glo luminescence, 24 h. inhibition, % at 20 µM. 330,000 compounds, 1.3% hits;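 active means growth inhibition of the mutant yeast at or above 50%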;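 further: temperature-sensitive mutant grown at 25 °C; plate controls were DMSO-treated mutant yeast for no effect and medium wells lacking yeast for full effect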
PfHsp90 yeast 2: reduces growth (ATP signal) of yeast expressing P. falciparum Hsp90 | S. cerevisiae expressing PfHsp90, BacTiter-Glo ATP, 48 h; yeast lacking PDR1 and PDR3 efflux regulators | inhibition, % at 9.4 µM | 310,000 compounds, 0.32% hits | AID 504621;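 active means every replicate shows inhibition above about 80%, whatever the replicate mean, limit read from the data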;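 further: 0% = DMSO neutral controls and 100% = 20 µM radicicol positive controls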
TIM10 inh: TIM10 yeast growth inhibition | S. cerevisiae TIM10 strain growth, BacTiter-Glo luminescence, 24 h | inhibition, % at 10 µM | 330,000 compounds, 1.4% hits;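 active means inhibition of 40% or more at the single tested concentration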;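 further: wild-type TIM10 isogenic control strain grown at permissive 25 °C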
tim10-1 inh: tim10-1 yeast growth inhibition; S. cerevisiae tim10-1 ts strain growth, BacTiter-Glo, 24 h; inhibition, % at 20 µM; 330,000 compounds, 2.2% hits; AID 463190;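 active means inhibition of at least 40%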;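 further: mutant grown at 25 °C; 0% = DMSO wells with yeast and 100% = wells holding no yeast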
tim10-1 conf: confirmation of tim10-1 mutant yeast growth inhibitors; shares compounds with tim10-1 inh; S. cerevisiae tim10-1 ts strain growth, BacTiter-Glo, 24 h; inhibition, % at 20 µM; 7,400 compounds, 56% hits; AID 463213;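 active means inhibition of yeast growth at or above a set limit in either of two repeat tests at 20 µM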;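 further: tim10-1 mutant grown at permissive 25 °C to find synthetic lethal compounds; 0% = DMSO yeast wells and 100% = medium wells without yeast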
Starred values were filed as active, the others as inactive. This is a sample that favours compounds with a hit; in the whole collection about 4.4% have one here.

Results for CC1=C/C(=C(\c2cc(C)c(O)c(Br)c2)c2ccccc2S(=O)(=O)O)C=C(Br)C1=O ?
SUMO Mot1 rescue: -43; tim23-1 inh: 46; PfHsp90 yeast 2: 68; TIM10 inh: 33; tim10-1 inh: 46*; tim10-1 conf: 44*

Results for S=c1[nH]nc(-c2ccccc2Br)n1Cc1ccccc1 ?
SUMO Mot1 rescue: 4; tim23-1 inh: 29; PfHsp90 yeast 2: 13; TIM10 inh: 21; tim10-1 inh: 41*; tim10-1 conf: 26

How did COc1cc2c(C(=O)N3CCN(C)CC3)c(C)n(-c3ccccc3)c2cc1Br do in these assays?
SUMO Mot1 rescue: 151; tim23-1 inh: 21; PfHsp90 yeast 2: -15; TIM10 inh: 20; tim10-1 inh: 50*; tim10-1 conf: 27

What do the screens show for `N#Cc1ccc[n+](CC(=O)c2ccc(NC(=O)c3ccccc3)cc2)c1`?
SUMO Mot1 rescue: 143; tim23-1 inh: 3; PfHsp90 yeast 2: 24; TIM10 inh: -17; tim10-1 inh: 7

Results for COc1ccc(Cl)cc1C(=O)Nc1ccc2c(c1)OCO2 ?
SUMO Mot1 rescue: -24; tim23-1 inh: 38; TIM10 inh: 18; tim10-1 inh: 46*; tim10-1 conf: 35*

How did COC(=O)C1(CC2CC(c3cccc(Br)c3)=NO2)CCN(C(=O)OC(C)(C)C)CC1 (centres undefined) do in these assays?
SUMO Mot1 rescue: -3; tim23-1 inh: 32; PfHsp90 yeast 2: -19; TIM10 inh: 18; tim10-1 inh: 30

How did Cc1ccc(S(=O)(=O)N2[C@@H](c3ccccc3F)C(C(=O)O)=CC[C@H]2c2ccc(Cl)c(Cl)c2)cc1 do in these assays?
SUMO Mot1 rescue: 256; tim23-1 inh: 11; PfHsp90 yeast 2: -2; TIM10 inh: 8; tim10-1 inh: 25

What do the screens show for `CN(C)c1ccc(/C=C/c2nc3ccccc3s2)cc1`?
SUMO Mot1 rescue: -26; tim23-1 inh: 25; PfHsp90 yeast 2: 36; TIM10 inh: 36; tim10-1 inh: 47*; tim10-1 conf: 56*

Results for CC(C)(CNC(=O)C1c2ccccc2-c2ccccc21)N1CCOCC1 ?
SUMO Mot1 rescue: -8; tim23-1 inh: 11; PfHsp90 yeast 2: -16; TIM10 inh: 5; tim10-1 inh: -2

What do the screens show for `CNCCCOc1ccc(Cl)cc1C(C)(C)C`?
SUMO Mot1 rescue: 22; tim23-1 inh: 21; PfHsp90 yeast 2: 19; TIM10 inh: 22; tim10-1 inh: 41*; tim10-1 conf: 16

Results for Cc1nnc(SC2CC(=O)N(c3ccccc3)C2=O)s1 (centres undefined) ?
SUMO Mot1 rescue: 6; tim23-1 inh: 23; PfHsp90 yeast 2: 12; TIM10 inh: 18; tim10-1 inh: 47*; tim10-1 conf: 38*

What do the screens show for `CN1CC(c2ccc(C#N)cc2)C2(COc3ccccc3C2=O)C12C(=O)Nc1ccccc12` (centres undefined)?
SUMO Mot1 rescue: 37; tim23-1 inh: 48; PfHsp90 yeast 2: 2; TIM10 inh: 38; tim10-1 inh: 40*; tim10-1 conf: 40*

What do the screens show for `CSCCC(NC(=O)c1ccccc1Br)C(=O)NC(C)CCc1ccccc1` (centres undefined)?
SUMO Mot1 rescue: -11; tim23-1 inh: 1; PfHsp90 yeast 2: 1; TIM10 inh: 4; tim10-1 inh: 76*; tim10-1 conf: 0

How did CCCCn1c(N)c(N(CCOC)C(=O)CSCc2ccc(C)cc2)c(=O)[nH]c1=O do in these assays?
SUMO Mot1 rescue: 61; tim23-1 inh: -7; PfHsp90 yeast 2: 0; TIM10 inh: 4; tim10-1 inh: -6

What do the screens show for `COc1ccc(/C=C(\NC(=O)c2ccccc2)C(=O)N/N=C/c2sccc2C)cc1`?
SUMO Mot1 rescue: 25; tim23-1 inh: -1; PfHsp90 yeast 2: -1; TIM10 inh: 19; tim10-1 inh: 51*; tim10-1 conf: 2

How did Cc1ccc(S(=O)(=O)N2CCN(C(=O)COC(=O)COc3cccc4c3OC(C)(C)C4)CC2)cc1 do in these assays?
SUMO Mot1 rescue: 5; tim23-1 inh: 15; PfHsp90 yeast 2: 17; TIM10 inh: 2; tim10-1 inh: 15

How did O=C(NNC(=S)Nc1ccc(Cl)cc1)c1ccccc1OC(F)F do in these assays?
SUMO Mot1 rescue: -12; tim23-1 inh: 42; PfHsp90 yeast 2: -16; TIM10 inh: 32; tim10-1 inh: 42*; tim10-1 conf: 39*

Results for O=C1c2cccc3cccc(c23)C(=O)N1CCCN1CCN(c2ccc(F)cc2)CC1 ?
SUMO Mot1 rescue: -6; tim23-1 inh: 20; PfHsp90 yeast 2: 6; TIM10 inh: 26; tim10-1 inh: 4

How did Cc1cc2nc(-c3ccc(NC(=O)C(C)C)cc3)oc2cc1C do in these assays?
SUMO Mot1 rescue: 9; tim23-1 inh: 46; PfHsp90 yeast 2: 8; TIM10 inh: 20; tim10-1 inh: 37

How did O=C(Nc1ccc(Cl)cn1)C1CCN(c2ncnc3c2nc2n3CCCCC2)CC1 do in these assays?
SUMO Mot1 rescue: 13; tim23-1 inh: 26; PfHsp90 yeast 2: -8; TIM10 inh: 24; tim10-1 inh: 50*; tim10-1 conf: 19

How did CC(C)c1ccc(S(=O)(=O)N2CCN(CC(=O)c3ccc(O)c(O)c3)CC2)cc1 do in these assays?
SUMO Mot1 rescue: -8; tim23-1 inh: 24; PfHsp90 yeast 2: -16; TIM10 inh: 22; tim10-1 inh: 50*; tim10-1 conf: 9

How did O=C(Nc1ccc2c(c1)OCO2)c1nn(-c2ccccc2)c(=O)c2ccccc12 do in these assays?
SUMO Mot1 rescue: -2; tim23-1 inh: 25; PfHsp90 yeast 2: -14; TIM10 inh: 18; tim10-1 inh: 44*; tim10-1 conf: 17

How did CCOC(=O)c1ccc2[nH]c3c(c2c1)CCCC3 do in these assays?
SUMO Mot1 rescue: 14; tim23-1 inh: 28; PfHsp90 yeast 2: -36; TIM10 inh: 29; tim10-1 inh: 42*; tim10-1 conf: 34*

Results for c1coc(CNc2ncnc3sc4c(c23)CCCCC4)c1 ?
SUMO Mot1 rescue: 2; tim23-1 inh: 41; PfHsp90 yeast 2: -6; TIM10 inh: 32; tim10-1 inh: 27

How did N#CC1=C(N)SC(N)=C(C#N)C1c1ccnc2ccccc12 do in these assays?
SUMO Mot1 rescue: 39; tim23-1 inh: 3; PfHsp90 yeast 2: 16; TIM10 inh: 3; tim10-1 inh: 11

How did Cc1[nH]c2ccccc2c1C(c1ccccn1)N1CCCC1 (centres undefined) do in these assays?
SUMO Mot1 rescue: 1; tim23-1 inh: 4; PfHsp90 yeast 2: 7; TIM10 inh: 5; tim10-1 inh: -1

What do the screens show for `O=C(NCCCN1CCCC1=O)c1ccc(Cl)c(S(=O)(=O)N2CCCCC2)c1`?
SUMO Mot1 rescue: -12; tim23-1 inh: -16; PfHsp90 yeast 2: 0; TIM10 inh: 5; tim10-1 inh: -29

What do the screens show for `Cc1cc(C)c(Cn2cnc3ccccc32)c(C)c1`?
SUMO Mot1 rescue: -35; tim23-1 inh: 40; PfHsp90 yeast 2: -7; TIM10 inh: 26; tim10-1 inh: 43*; tim10-1 conf: 20

Results for CC1CCCN(S(=O)(=O)c2ccc(C(=O)Nc3nnc(-c4ccccc4Cl)o3)cc2)C1 (centres undefined) ?
SUMO Mot1 rescue: 265; tim23-1 inh: -5; PfHsp90 yeast 2: -9; TIM10 inh: 22; tim10-1 inh: 42*; tim10-1 conf: 7

What do the screens show for `CCOC(=O)c1ccc(S(=O)(=O)Nc2cc(C(C)(C)C)no2)cc1`?
SUMO Mot1 rescue: 14; tim23-1 inh: 24; TIM10 inh: 10; tim10-1 inh: 41*; tim10-1 conf: 15
